Assay results published in article PMC7862700, “An all-to-all approach to the identification of sequence-specific readers for epigenetic DNA modifications on cytosine”.

Columns and labels:
Test in all cases: DAPPL (digital affinity profiling via proximity ligation, sequencing); 10 mM Tris-HCl pH 7.5, 50 mM NaCl, 1 mM DTT, 4% glycerol, room temperature, 30 min; GST-TFs on glutathione beads, 16-mer random dsDNA library, 0.1% formaldehyde crosslink after washing; high values mean tight binding
[1] = target: T1, FEV (Homo sapiens, UniProt Q99581 1-238); settings: protein: recombinant; tags: N-terminal GST; dsDNA, one strand shown
T1 sequence: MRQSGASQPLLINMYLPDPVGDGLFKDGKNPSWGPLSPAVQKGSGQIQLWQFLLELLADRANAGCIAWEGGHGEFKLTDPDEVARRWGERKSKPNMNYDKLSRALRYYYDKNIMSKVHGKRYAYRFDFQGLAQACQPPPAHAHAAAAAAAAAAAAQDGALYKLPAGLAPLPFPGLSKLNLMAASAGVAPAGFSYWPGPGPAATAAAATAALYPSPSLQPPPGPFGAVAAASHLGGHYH
In short: (§1)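 Each value of binding signal is a hexamer's read frequency for a factor divided by the same hexamer's frequency in the tag-only sample. Barcoded, bead-captured GST fusions of human transcription factors made in yeast were pooled with that sample and incubated with 200 nmole of a random double-stranded 16-mer DNA library in Tris/NaCl/DTT/glycerol buffer at room temperature for 30 min. Washing, 0.1% formaldehyde crosslinking, proximity ligation, PCR and Illumina NextSeq500 sequencing followed.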

[2] = target: ETV5 (Homo sapiens, UniProt P41161 1-510); settings: protein: recombinant; tags: N-terminal GST; dsDNA, one strand shown
Chain of ETV5 (P41161 whole entry): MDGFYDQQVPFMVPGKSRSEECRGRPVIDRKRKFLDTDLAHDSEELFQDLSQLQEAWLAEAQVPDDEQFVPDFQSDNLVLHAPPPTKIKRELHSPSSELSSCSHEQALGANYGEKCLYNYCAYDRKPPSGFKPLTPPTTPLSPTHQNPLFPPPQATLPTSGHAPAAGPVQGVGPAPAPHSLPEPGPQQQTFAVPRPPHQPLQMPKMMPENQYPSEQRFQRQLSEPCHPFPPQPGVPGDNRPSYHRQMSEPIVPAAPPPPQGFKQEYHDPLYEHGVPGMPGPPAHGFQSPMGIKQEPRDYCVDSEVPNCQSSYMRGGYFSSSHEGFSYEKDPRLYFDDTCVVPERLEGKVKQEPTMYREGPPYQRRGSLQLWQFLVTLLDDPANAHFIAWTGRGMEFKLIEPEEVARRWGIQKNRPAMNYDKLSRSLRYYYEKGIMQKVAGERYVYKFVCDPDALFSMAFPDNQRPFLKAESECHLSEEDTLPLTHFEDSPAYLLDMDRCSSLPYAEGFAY
In short: as §1

[3] = target: HSF1 (Homo sapiens, UniProt Q00613 1-529); settings: protein: recombinant; tags: N-terminal GST; chain copies: 3; dsDNA, one strand shown
Chain of HSF1 (Q00613 whole entry): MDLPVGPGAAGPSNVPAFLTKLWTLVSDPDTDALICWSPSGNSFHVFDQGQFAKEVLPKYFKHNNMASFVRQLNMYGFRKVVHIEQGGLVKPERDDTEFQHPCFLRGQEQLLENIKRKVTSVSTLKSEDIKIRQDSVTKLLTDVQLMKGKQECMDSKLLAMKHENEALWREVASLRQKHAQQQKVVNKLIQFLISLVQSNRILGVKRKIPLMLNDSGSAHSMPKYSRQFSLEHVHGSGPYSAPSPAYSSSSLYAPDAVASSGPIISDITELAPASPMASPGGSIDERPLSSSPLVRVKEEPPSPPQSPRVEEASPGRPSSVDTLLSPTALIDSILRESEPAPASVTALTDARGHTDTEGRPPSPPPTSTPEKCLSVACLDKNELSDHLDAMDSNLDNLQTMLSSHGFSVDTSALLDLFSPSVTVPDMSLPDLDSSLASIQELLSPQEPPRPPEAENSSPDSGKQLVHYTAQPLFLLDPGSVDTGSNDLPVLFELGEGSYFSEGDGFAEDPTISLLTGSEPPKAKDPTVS
In short: as §1

[4] = target: T2, SPIC (Homo sapiens, UniProt Q8N5J4 1-248); settings: protein: recombinant; tags: N-terminal GST; dsDNA, one strand shown
T2 sequence: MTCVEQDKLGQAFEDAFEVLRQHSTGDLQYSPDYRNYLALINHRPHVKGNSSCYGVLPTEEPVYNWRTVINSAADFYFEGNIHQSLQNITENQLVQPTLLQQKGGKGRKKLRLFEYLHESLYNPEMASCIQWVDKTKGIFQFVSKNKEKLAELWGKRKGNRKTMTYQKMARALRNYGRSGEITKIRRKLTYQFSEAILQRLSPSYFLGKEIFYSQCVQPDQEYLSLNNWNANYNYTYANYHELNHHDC
In short: as §1

[5] = target: ELF4 (Homo sapiens, UniProt Q99607 1-663); settings: protein: recombinant; tags: N-terminal GST; dsDNA, one strand shown
Chain of ELF4 (Q99607 whole entry): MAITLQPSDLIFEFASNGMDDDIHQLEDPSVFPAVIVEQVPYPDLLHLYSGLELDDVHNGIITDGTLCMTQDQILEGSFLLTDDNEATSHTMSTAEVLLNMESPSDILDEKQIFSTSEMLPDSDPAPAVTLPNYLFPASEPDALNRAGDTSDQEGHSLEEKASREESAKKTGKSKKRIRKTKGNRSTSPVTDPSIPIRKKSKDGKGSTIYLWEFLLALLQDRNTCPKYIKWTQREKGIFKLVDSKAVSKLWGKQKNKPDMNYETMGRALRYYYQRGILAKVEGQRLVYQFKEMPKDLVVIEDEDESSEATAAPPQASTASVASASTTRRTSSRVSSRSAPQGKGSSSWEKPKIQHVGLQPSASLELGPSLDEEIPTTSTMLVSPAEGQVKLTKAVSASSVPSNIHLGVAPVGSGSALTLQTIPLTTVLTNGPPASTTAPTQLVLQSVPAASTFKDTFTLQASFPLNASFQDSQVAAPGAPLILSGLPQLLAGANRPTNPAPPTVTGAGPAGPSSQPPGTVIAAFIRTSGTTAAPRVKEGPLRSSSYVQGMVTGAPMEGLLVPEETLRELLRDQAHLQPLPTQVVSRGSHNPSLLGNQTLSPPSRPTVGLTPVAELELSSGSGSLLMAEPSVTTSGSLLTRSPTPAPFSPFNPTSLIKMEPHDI
In short: as §1

[6] = target: T3, ELK4 (Homo sapiens, UniProt P28324-2 1-405); settings: protein: recombinant; tags: N-terminal GST; dsDNA, one strand shown
T3 sequence: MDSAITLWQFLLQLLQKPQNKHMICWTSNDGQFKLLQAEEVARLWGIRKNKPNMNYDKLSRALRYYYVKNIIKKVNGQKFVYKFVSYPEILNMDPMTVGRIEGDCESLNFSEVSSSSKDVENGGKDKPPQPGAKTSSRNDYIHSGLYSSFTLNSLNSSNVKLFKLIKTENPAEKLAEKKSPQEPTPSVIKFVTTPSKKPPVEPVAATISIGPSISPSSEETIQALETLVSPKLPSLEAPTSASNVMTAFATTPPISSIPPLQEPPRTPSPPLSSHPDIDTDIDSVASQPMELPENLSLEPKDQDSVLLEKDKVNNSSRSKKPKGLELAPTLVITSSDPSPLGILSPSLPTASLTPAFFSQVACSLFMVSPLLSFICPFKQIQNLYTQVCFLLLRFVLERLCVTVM
In short: as §1

[7] = target: T4, ETV2 (Homo sapiens, UniProt O00321 1-342); settings: protein: recombinant; tags: N-terminal GST; dsDNA, one strand shown
T4 sequence: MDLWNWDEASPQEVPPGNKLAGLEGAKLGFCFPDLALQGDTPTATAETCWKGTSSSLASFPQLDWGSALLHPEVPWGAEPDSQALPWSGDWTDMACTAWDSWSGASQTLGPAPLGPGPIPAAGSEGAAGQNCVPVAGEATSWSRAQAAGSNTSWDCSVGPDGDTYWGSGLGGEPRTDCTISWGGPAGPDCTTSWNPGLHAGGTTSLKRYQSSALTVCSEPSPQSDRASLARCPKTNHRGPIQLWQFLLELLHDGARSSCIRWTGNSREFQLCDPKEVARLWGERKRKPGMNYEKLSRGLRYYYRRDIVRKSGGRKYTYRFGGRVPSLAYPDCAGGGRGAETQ
In short: as §1

[8] = target: T5, ELF3 (Homo sapiens, UniProt P78545 1-371); settings: protein: recombinant; tags: N-terminal GST; dsDNA, one strand shown
T5 sequence: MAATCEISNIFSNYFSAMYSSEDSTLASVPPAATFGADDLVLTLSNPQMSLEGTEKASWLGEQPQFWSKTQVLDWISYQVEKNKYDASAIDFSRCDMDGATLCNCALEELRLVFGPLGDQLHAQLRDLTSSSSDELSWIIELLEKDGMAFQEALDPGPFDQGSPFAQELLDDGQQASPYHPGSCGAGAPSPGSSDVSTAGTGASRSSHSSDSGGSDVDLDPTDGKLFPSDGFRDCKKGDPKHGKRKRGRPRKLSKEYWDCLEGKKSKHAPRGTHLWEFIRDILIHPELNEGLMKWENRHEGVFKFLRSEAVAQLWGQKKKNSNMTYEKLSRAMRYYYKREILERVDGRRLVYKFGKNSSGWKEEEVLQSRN
In short: as §1

[9] = target: CRX (Homo sapiens, UniProt O43186 1-299); settings: protein: recombinant; tags: N-terminal GST; dsDNA, one strand shown
Chain of CRX (O43186 whole entry): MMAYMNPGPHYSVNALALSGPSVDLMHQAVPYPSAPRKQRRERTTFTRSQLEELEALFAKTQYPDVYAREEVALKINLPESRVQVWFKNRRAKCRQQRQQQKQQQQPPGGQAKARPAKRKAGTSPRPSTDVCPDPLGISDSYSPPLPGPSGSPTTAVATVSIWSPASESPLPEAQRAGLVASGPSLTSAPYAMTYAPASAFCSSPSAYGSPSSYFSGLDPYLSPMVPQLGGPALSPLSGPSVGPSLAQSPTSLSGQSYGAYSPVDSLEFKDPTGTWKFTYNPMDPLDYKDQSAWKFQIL
In short: as §1

[10] = target: ETV1 (Homo sapiens, UniProt P50549 1-477); settings: protein: recombinant; tags: N-terminal GST; dsDNA, one strand shown
Chain of ETV1 (P50549 whole entry): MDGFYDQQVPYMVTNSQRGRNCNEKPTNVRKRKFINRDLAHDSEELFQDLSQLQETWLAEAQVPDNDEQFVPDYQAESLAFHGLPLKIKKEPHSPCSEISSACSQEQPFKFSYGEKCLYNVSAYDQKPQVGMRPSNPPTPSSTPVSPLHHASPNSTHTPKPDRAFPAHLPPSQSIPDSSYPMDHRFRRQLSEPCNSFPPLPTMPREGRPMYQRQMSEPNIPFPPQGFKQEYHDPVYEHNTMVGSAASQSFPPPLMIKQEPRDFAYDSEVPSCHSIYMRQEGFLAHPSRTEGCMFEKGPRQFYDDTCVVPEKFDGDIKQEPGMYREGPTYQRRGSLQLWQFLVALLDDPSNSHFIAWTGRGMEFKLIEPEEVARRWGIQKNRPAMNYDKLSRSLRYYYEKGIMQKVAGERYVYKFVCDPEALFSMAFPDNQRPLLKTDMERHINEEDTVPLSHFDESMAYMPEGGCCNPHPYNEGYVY
In short: as §1

[11] = target: T6, ERF (Homo sapiens, UniProt P50548 1-548); settings: protein: recombinant; tags: N-terminal GST; dsDNA, one strand shown
T6 sequence: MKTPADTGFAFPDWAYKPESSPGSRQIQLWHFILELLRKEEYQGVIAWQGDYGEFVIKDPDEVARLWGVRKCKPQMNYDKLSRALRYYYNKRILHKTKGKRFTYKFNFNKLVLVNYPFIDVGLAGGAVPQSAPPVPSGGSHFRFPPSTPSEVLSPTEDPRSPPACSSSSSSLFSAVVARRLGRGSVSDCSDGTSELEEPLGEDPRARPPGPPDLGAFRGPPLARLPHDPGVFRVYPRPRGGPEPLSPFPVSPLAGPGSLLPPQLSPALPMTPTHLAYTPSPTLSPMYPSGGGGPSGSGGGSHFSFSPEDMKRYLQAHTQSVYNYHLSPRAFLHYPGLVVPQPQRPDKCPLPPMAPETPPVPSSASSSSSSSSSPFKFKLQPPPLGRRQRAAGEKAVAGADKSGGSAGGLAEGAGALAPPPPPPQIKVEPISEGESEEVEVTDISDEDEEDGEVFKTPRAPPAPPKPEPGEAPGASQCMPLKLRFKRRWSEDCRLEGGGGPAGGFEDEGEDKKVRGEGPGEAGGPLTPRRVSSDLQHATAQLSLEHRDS
In short: as §1

[12] = target: T7, ETV3L (Homo sapiens, UniProt Q6ZN32 1-361); settings: protein: recombinant; tags: N-terminal GST; dsDNA, one strand shown
T7 sequence: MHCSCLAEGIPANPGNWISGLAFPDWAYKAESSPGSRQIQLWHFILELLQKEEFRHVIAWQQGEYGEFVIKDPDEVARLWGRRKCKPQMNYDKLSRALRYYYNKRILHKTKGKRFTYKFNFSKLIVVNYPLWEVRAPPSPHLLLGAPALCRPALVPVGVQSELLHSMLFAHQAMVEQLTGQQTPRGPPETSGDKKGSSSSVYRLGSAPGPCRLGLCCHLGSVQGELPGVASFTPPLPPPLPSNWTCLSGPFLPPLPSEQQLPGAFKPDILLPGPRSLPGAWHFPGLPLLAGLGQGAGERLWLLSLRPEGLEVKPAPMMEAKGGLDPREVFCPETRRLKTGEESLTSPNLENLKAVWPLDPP
In short: as §1

[13] = target: T8, ETS2 (Homo sapiens, UniProt P15036 1-469); settings: protein: recombinant; tags: N-terminal GST; dsDNA, one strand shown
T8 sequence: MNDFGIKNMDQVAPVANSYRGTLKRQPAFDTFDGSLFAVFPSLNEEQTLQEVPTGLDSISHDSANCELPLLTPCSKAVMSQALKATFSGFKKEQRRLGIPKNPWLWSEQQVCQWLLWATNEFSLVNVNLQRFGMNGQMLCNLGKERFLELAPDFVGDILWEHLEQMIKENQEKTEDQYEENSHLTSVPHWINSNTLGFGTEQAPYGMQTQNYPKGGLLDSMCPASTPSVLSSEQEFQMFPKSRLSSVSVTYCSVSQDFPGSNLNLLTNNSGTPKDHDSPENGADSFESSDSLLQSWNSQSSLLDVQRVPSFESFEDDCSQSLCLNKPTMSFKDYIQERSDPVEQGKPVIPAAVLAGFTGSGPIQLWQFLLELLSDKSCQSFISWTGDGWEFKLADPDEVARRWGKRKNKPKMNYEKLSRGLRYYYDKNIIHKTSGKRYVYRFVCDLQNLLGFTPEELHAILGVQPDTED
In short: as §1

[14] = target: T9, SPDEF (Homo sapiens, UniProt O95238 1-335); settings: protein: recombinant; tags: N-terminal GST; dsDNA, one strand shown
T9 sequence: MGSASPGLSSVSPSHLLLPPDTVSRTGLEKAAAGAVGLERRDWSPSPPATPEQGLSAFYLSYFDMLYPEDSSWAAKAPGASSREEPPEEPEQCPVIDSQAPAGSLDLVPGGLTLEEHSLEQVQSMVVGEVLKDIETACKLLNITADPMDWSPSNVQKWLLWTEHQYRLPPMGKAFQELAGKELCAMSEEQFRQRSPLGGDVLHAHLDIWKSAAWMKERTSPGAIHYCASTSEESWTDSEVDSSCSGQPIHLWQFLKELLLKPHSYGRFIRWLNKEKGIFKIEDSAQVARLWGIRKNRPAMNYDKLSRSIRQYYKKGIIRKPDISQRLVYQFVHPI
In short: as §1

[15] = target: T10, ETV7 (Homo sapiens, UniProt Q9Y603 1-341); settings: protein: recombinant; tags: N-terminal GST; dsDNA, one strand shown
T10 sequence: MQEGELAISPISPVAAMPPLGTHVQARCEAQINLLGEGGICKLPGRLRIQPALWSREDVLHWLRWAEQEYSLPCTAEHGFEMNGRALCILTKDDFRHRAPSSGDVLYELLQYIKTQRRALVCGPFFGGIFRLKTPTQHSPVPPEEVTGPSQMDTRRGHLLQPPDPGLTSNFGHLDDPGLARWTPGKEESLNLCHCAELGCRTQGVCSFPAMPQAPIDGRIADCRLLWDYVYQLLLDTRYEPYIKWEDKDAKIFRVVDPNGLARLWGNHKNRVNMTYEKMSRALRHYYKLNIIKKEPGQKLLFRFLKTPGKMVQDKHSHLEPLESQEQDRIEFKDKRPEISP
In short: as §1

[16] = target: T11, ELF5 (Homo sapiens, UniProt Q9UKW6-2 1-255); settings: protein: recombinant; tags: N-terminal GST; dsDNA, one strand shown
T11 sequence: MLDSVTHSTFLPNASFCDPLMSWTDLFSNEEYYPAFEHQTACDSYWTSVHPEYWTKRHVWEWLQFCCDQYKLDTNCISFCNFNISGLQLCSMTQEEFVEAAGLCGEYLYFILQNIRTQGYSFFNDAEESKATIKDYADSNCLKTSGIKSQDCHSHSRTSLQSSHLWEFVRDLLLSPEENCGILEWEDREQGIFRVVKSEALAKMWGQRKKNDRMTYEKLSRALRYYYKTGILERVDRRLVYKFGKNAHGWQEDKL
In short: as §1

[17] = target: T12, ETV3 (Homo sapiens, UniProt P41162-2 1-143); settings: protein: recombinant; tags: N-terminal GST; dsDNA, one strand shown
T12 sequence: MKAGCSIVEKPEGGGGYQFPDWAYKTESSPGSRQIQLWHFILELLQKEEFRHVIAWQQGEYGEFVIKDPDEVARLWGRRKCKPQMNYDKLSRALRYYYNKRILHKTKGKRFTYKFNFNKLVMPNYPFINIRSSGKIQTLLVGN
In short: as §1

[18] = target: ETV6 (Homo sapiens, UniProt P41212 1-452); settings: protein: recombinant; tags: N-terminal GST; dsDNA, one strand shown
Chain of ETV6 (P41212 whole entry): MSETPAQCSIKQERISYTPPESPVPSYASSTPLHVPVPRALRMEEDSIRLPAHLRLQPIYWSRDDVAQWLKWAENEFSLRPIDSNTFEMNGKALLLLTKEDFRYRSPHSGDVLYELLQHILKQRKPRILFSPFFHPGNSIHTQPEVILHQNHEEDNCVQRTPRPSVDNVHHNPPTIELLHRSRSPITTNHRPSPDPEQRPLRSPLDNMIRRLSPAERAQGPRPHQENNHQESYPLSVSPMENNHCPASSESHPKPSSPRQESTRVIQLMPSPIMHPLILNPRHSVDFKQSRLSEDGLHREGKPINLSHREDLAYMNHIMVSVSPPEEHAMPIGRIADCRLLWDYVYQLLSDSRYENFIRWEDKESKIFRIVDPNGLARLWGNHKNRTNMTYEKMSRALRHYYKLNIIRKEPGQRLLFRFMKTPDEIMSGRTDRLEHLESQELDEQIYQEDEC
In short: as §1

## CTCTTC
[1]
  binding signal: 1.73 fold enrichment (6-mer frequency, TF over GST control)
[2]
  binding signal: 1.76 fold enrichment (6-mer frequency, TF over GST control)
[3]
  binding signal: 1.25 fold enrichment (6-mer frequency, TF over GST control)
[4]
  binding signal: 1.69 fold enrichment (6-mer frequency, TF over GST control)
[5]
  binding signal: 1.68 fold enrichment (6-mer frequency, TF over GST control)
[6]
  binding signal: 1.66 fold enrichment (6-mer frequency, TF over GST control)
[7]
  binding signal: 1.71 fold enrichment (6-mer frequency, TF over GST control)
[8]
  binding signal: 1.67 fold enrichment (6-mer frequency, TF over GST control)
[9]
  binding signal: 1.21 fold enrichment (6-mer frequency, TF over GST control)
[10]
  binding signal: 1.71 fold enrichment (6-mer frequency, TF over GST control)
[11]
  binding signal: 1.62 fold enrichment (6-mer frequency, TF over GST control)
[12]
  binding signal: 1.89 fold enrichment (6-mer frequency, TF over GST control)
[13]
  binding signal: 1.65 fold enrichment (6-mer frequency, TF over GST control)
[14]
  binding signal: 1.59 fold enrichment (6-mer frequency, TF over GST control)
[15]
  binding signal: 1.56 fold enrichment (6-mer frequency, TF over GST control)
[16]
  binding signal: 2.07 fold enrichment (6-mer frequency, TF over GST control)
[17]
  binding signal: 1.75 fold enrichment (6-mer frequency, TF over GST control)
[18]
  binding signal: 1.84 fold enrichment (6-mer frequency, TF over GST control)
